# Source: PubChem (several laboratories)
# Cav32 inh = blocks human Cav3.2 T-type calcium channel; Cav3.2-expressing cells, Fluo-4 calcium fluorescence FDSS; stronger effect = lower value; B-score at 10 µM; 100,000 compounds, 4% hits;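 active = single-dose well whose peak fluorescence ratio is a statistical outlier from its plate by either plate-standardised score or position-corrected B-score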
# PLAP activator = human PLAP activation; 96,000 compounds, 1.2% hits; activation fold at 20 µM; purified PLAP enzyme, luminescent substrate read-out; stronger effect = higher value; in the data active = activation fold above about 2
# hDAT+cocaine = changed human dopamine transporter uptake under cocaine IC80; Q01959; B-score at 10 µM; AID 449768; 110,000 compounds, 1.3% hits; LLC-PK1 hDAT cells, [14C]-dopamine uptake with cocaine IC80; actives deviate in either direction;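 active = Z score or B-score, a plate-position-corrected score, falls beyond the plate's 99.7% confidence bounds, in either direction; inactive = both scores lie inside the 99.7% bounds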;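 also: scored against the spread of the other compound wells on the same plate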
# D1 allo mod = D1 dopamine receptor (human) allosteric modulation. P21728. HEK293 D1, CRE-luciferase, dopamine EC30 potentiation; actives deviate in either direction. B-score at 10 µM. 58,000 compounds, 5.9% hits;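 active = luminescence count or its row- and column-corrected plate score outside the 99.7% band of the plate's sample wells, on either side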
# Target sequence (P21728 whole entry, looked up): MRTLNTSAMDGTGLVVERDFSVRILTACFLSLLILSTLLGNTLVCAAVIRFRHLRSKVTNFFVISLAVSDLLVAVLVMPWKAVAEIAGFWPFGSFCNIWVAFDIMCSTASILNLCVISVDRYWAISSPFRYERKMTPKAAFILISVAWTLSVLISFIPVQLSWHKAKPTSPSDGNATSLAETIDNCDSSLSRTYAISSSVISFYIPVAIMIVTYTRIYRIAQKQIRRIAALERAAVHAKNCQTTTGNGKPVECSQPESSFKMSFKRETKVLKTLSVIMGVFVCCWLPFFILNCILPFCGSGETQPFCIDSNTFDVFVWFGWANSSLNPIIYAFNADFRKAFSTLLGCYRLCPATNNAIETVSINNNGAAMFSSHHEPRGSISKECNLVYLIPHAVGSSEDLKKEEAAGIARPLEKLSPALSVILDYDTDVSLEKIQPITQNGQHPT
# PostGolgi ctrl = inhibits growth of the yeast control strain; inhibition, % at 10 µM; efflux-deficient yeast background strain, growth absorbance A615, 16 h; 98,000 compounds, 5% hits
# PostGolgi yeast = growth inhibition of a yeast mutant, post-Golgi transport screen. post-Golgi transport phenotypic cell assay. 98,000 compounds, 0.9% hits. inhibition, % at 10 µM;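 also: yeast cells grown in 1536-well plates; yeast grown about 18 h at 30C before absorbance read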
# Active calls of the source: *; x = no result shown. Most compounds without a hit are left out; they make up all but 12% or so of the library. Rule as the data show it, unless noted: active = inhibition above about 30%; inactive = the rest.
SMILES,Cav32 inh,PLAP activator,hDAT+cocaine,D1 allo mod,PostGolgi ctrl,PostGolgi yeast
CC1(C)Oc2nc3ccccc3n2/C1=C\C#N,-0.25,x,-1,x,x,x
Cc1cc(C)c2cc(CN(CC3CCCO3)C(=O)NC3CCCCC3)c(=O)[nH]c2c1 (stereo not drawn),x,x,x,2.3,x,x
CCNC(=O)N1CCNC(=O)C1CC(=O)OC (stereo not drawn),-0.5,0.9,0.18,0.15,31*,1
Cc1cccc(C)c1NC(=O)CSc1nnc(Cn2nnc(-c3ccccc3)n2)n1-c1ccccc1,-6.2*,1.6,2.2,0.35,10,3
CCOC(=O)c1c(C)n(C)c2ccc(OC(=O)c3ccoc3)cc12,0.38,1.3,1.7,0.32,32*,7
CCOc1ccc(C)cc1-n1nc2ccccc2n1,-0.13,1.1,-1.4,x,12,4
O=C1CCCc2ccccc2N1Cc1ccc(Cl)cc1,-2.5,0.7,1.1,x,22,7
Cc1nc(Nc2ccncc2)c2oc3ccccc3c2n1,0.65,0.8,-0.3,1.1,10,0
COc1cc(C2NC(=O)NC(C)=C2C(=O)OC2CCCCC2)cc(Br)c1O (stereo not drawn),-1.4,1.6,1.8,-4*,x,x
COc1ccccc1CNC(=O)CCS(=O)(=O)c1ccc2c(c1)CCCN2C(C)=O,0.3,1.1,0.61,1.1,0,-3
O=c1[nH]cnc2nn(-c3ccccc3)nc12,-3.7*,1,-1.5,-1.1,7,-2
Cc1ccnc(SCCn2c(N3CCN(c4ccccc4)CC3)nc3c2c(=O)[nH]c(=O)n3C)n1,x,1.3,0.27,-4.5*,3,-3
COc1ccc(N2CCN(CCNC(=O)CCS(=O)(=O)c3cccc4nsnc34)CC2)cc1,x,x,x,0.038,x,x
O=c1[nH]c2ccsc2c(=O)n1-c1ccc(F)cc1,0.034,1.1,0.046,0.2,0,8
O=C(NCc1cccnc1)C1c2ccccc2C(=O)N1C1CCCCCC1 (stereo not drawn),x,0.9,x,-0.12,8,-7
Cc1ccc(-n2nnnc2-c2cnc(N3CCCC3)nc2C(F)(F)F)cc1,-4.5*,1.4,1,x,27,-1
Cc1cc(-n2c(C)cc(C(=O)CSc3nnc4sc5ccccc5n34)c2C)no1,0.0043,1.1,0.041,0.81,9,15
C(=N\N1CCN(C2c3ccccc3-c3ccccc32)CC1)/c1ccncc1,x,1.2,-0.16,x,30,-5
COc1cccc2[nH]c3c(N4CC(C)CC(C)C4)ncnc3c12 (stereo not drawn),x,0.9,x,x,12,1
Clc1ccc(CSC2=NCCCN2)cc1Cl,-0.32,0.7,0.27,-0.6,-10,4
COc1ccc(N2CCN(C(=O)CN(Cc3ccc(Cl)cc3)S(C)(=O)=O)CC2)cc1,-4.6*,1.6,-0.0072,x,15,-3
Cc1cc(C)c(S(=O)(=O)N2CCOC2CNC(=O)C(=O)NCCc2c[nH]c3ccccc23)c(C)c1 (stereo not drawn),-2.8,x,0.82,x,x,x
COc1ccc(-n2c(Cc3cccn3C)nnc2SCC(=O)NCCc2ccccc2)cc1,-1.8,1.7,0.33,0.082,0,-3
Cc1cc2cc(CCNC(=O)c3ccc(Br)o3)c(=O)[nH]c2cc1C,x,1.2,1.7,0.41,102*,4
CC(C)Oc1ccc(CNC2CCOC(C)(C)C2)cc1 (stereo not drawn),0.34,1.3,-1.2,1.3,42*,1
SMILES,Cav32 inh,PLAP activator,hDAT+cocaine,D1 allo mod,PostGolgi ctrl,PostGolgi yeast
COc1ccc(CCCc2nnc(SCC(=O)Nc3cc(C)c(C)cc3Br)o2)cc1,-5.1*,1,0.64,-0.12,9,-1
Cc1nc(N2CCN(c3ccccc3)CC2)[nH]c(=O)c1Cc1ccccc1,-3.8,0.9,0.2,-0.46,-2,1
COc1ccccc1CNC(=O)c1csc(Cc2ccc(Cl)cc2)n1,-8*,1,0.43,x,56*,-3
COc1ccc2oc(=O)c(-c3nnc(NCc4ccco4)s3)cc2c1,-1.5,0.9,0.4,0.49,-3,40*
CCOc1ccc(S(=O)(=O)Nc2ccccc2C(=O)NCC2CCCO2)cc1 (stereo not drawn),1.1,1.1,0.25,-0.86,-7,6
CCCNC(=O)c1c(N)n(-c2ccc3c(c2)OCO3)c2nc3ccccc3nc12,-1.5,0.7,0.49,0.4,2,-2
Cc1nn(-c2nc3ccccc3[nH]2)c(N)c1-c1ccc(Cl)cc1,-0.27,1,-0.78,x,72*,-2
CCOc1ccc(-c2n[nH]c(C)c2-c2ccccc2OC)c(O)c1,-0.61,1.1,1,x,19,-6
Cc1ccc([N+](=O)[O-])cc1NC(=S)NC(=O)C(C)(C)C,-2.8,0.9,0.59,x,-7,17
COc1ccccc1N1CCN(CC(O)COc2ccc3c(c2)CCC3)CC1 (stereo not drawn),-6.1*,1.4,1.9,x,7,1
CCc1ccc(N2CC(C(=O)Nc3ccc(C)c(S(=O)(=O)N4CCOCC4)c3)CC2=O)cc1 (stereo not drawn),-3.6,2*,1.1,x,2,-19
O=S(=O)(c1ccc(Cl)cc1)c1snnc1-c1ccccc1,-1.7,0.6,-0.93,x,34*,6
COc1ccc(CNC(=O)c2c(N)n(CCCN3CCOCC3)c3nc4ccccc4nc23)cc1,-2.1,1.9,1.5,x,20,7
Cc1nn(C(C)C(=O)N2CCc3ccccc3C2)c(=O)c2cc3occc3n12 (stereo not drawn),0.61,1.6,0.052,0.27,1,11
CN(c1ccc(C(=O)N2CCCCC2)cc1)S(C)(=O)=O,-0.17,1,-0.64,-0.15,19,-7
Cc1ccc(Cl)cc1N1CCN(C(=O)CCC(=O)O)CC1,-2.2,1.4,-3*,0.0025,3,3
COC(CN1C(=O)C(O)=C(C(C)=O)C1c1ccccn1)OC (stereo not drawn),0.4,1,-1.1,x,-3,7
CCCCC(=O)Nc1nc(C)c(C(C)=O)s1,-2.1,1,-0.62,-0.063,-1,-10
O=C(CN(C(=O)c1ccccc1Cl)C1CCCCC1)Nc1ccc(Cl)c([N+](=O)[O-])c1,-9.9*,1.1,-1.4,x,36*,-3
COc1ccc(N2CCN(C(c3nnnn3CCc3ccccc3)C(C)C)CC2)cc1 (stereo not drawn),-1.9,0.9,-0.61,-1.3,35*,9
C=C(C)C1CC=C(CN2CCC(C(=O)OCC)CC2)CC1 (stereo not drawn),-0.63,1.5,0.11,-1,15,78*
CCOC(=O)CSc1cccc2cccnc12,-0.53,x,-1.5,0.19,-2,-11
Cc1ccc(-n2cnc3scc(-c4cccs4)c3c2=O)cc1,-1.1,x,1,x,x,x
S=C1N(c2ccccc2)C(c2cccc3ccccc23)N2CCCN12 (stereo not drawn),0.19,0.9,-0.47,x,9,-4
COc1cccc(N2CCN(Cc3nc(N)nc(Nc4ccccc4)n3)CC2)c1,-1.9,1,1.6,-1.3,2,-4
